Shown are actives, neighbours in structure and some others; about 6.7% of the full set was active somewhere.
GDH-TPI counter-1 = counter-screen for M. tuberculosis FBA inhibitors: GDH-TPI coupled enzymes; inhibition, % at 4.8 µM; 360,000 tested, 1.2% active; GDH-TPI coupled enzyme counterscreen, NADH absorbance; AID 588335; in the data active means inhibition above about 30%;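 further: 0% = DMSO wells and 100% = wells lacking the enzyme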
Mtb FBA inh = inhibitors of M. tuberculosis fructose-bisphosphate aldolase. P9WQA3. purified M. tuberculosis FBA, fluorescence read-out. inhibition, % at 1 µM. 360,000 tested, 2.3% active;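 further: 0% = vehicle and 100% = reference inhibitor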
Anthrax LF prot = inhibitors of Bacillus anthracis lethal factor protease | P15917 | multiplex microsphere protease cleavage assay, LF | inhibition, % at 10 µM | 360,000 tested, 0.12% active | AID 588501; in the data active means inhibition above about 30%; inconclusive means no clear call, values can overlap the other calls; further: plate controls were buffer without enzyme for full effect and enzyme alone for no effect
Target sequence (P15917 whole entry, looked up): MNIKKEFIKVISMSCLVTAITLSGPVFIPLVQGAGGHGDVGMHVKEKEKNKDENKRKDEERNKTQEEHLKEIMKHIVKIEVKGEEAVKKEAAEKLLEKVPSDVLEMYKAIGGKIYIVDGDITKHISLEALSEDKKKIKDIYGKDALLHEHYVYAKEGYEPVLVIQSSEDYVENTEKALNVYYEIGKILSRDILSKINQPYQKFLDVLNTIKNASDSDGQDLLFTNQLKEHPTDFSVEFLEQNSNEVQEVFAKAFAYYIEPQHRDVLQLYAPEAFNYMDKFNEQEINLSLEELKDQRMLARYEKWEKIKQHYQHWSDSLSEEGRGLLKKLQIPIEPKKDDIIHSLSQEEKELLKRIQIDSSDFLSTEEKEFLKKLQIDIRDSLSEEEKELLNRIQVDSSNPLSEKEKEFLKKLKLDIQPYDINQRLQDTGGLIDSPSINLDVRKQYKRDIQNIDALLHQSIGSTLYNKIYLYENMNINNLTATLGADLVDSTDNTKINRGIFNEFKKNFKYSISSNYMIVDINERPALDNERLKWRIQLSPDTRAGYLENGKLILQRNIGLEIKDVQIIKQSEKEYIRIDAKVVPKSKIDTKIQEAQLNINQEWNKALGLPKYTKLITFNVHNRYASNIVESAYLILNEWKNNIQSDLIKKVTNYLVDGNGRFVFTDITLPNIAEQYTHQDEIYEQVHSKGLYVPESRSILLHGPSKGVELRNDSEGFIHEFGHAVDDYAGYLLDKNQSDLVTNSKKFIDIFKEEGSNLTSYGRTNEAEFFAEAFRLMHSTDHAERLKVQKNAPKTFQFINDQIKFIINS
BoNT-A LC inh2 = blocks Botulinum neurotoxin A light chain protease | multiplex microsphere protease substrate cleavage, flow cytometry | inhibition, % at 10 µM | 360,000 tested, 0.17% active | AID 588499; in the data active means inhibition above about 30%; inconclusive means no clear call, values can overlap the other calls; further: plate controls were buffer without enzyme for full effect and enzyme alone for no effect
BoNT F protease = blocks Botulinum neurotoxin F light chain protease; Multiplex microsphere protease cleavage assay, flow cytometry; inhibition, % at 10 µM; 360,000 tested, 0.22% active; in the data active means inhibition above about 35%, passing the limit was not always enough; inconclusive means no clear call, values can overlap the other calls; further: plate controls were buffer without enzyme for full effect and enzyme alone for no effect
Bead autofluor = flagged as autofluorescent in microsphere protease counterscreen; compound autofluorescence counterscreen, microsphere flow cytometry; stronger effect = higher value; fluorescence intensity (no concentration beside the values); 360,000 tested, 3.1% active; in the data active means fluorescence intensity above about 16000; inconclusive means no clear call, values can overlap the other calls
Mtb FBA inh conf = Mtb FBA inhibition, confirmed; 5,600 tested, 78% active; shares compounds with Mtb FBA inh; purified M. tuberculosis FBA, fluorescence read-out; inhibition, % at 1 µM;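 further: 0% = vehicle wells and 100% = reference inhibitor wells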
GDH-TPI counter-2 = counter-screen for M. tuberculosis FBA inhibitors: GDH-TPI coupled enzyme inhibition; shares compounds with Mtb FBA inh; GDH-TPI coupled enzyme counterscreen, fluorescence; inhibition, % at 1 µM; 5,600 tested, 81% active; AID 652141; in the data active means inhibition above about 10%
The depositor's hits bear a star; ? = inconclusive; / = no result shown; + = active, no number. Unless noted, no stated cut-off is given here; in the data, active means inhibition above about 27%; inactive means the rest.

SMILES | GDH-TPI counter-1 | Mtb FBA inh | Anthrax LF prot | BoNT-A LC inh2 | BoNT F protease | Bead autofluor | Mtb FBA inh conf | GDH-TPI counter-2
O=c1oc2cc(OCc3ccc([N+](=O)[O-])cc3)ccc2c2c1CCCC2 | -2.5 | 0.5 | -4.0 | -1.2 | -8.2 | 4300 | / | /
COc1cccc2c(=O)c(C(=O)NCc3cccs3)c[nH]c12 | 12.2 | 34.2* | 2.2 | -0.4 | 5.4 | 7076 | 32.3* | 26.0*
Cc1cccc2cc(C#N)c(NCCNC(=O)c3ccccc3)nc12 | 12.6 | 40.5* | -1.4 | 0.7 | 4.2 | 4034 | + | +
CCCOc1ccc(S(=O)(=O)N2CCOCC2)cc1[N+](=O)[O-] | -1.9 | 34.1* | -5.6 | 0.0 | -1.7 | 4308 | 72.4* | 62.9*
Cc1nc(-c2cccc(S(=O)(=O)N3CCC(C)CC3)c2)cs1 | 0.5 | 41.5* | -0.8 | 0.4 | 1.1 | 3287 | + | +
Cc1ccc(NC(=O)C2CCCCC2)cc1C | 8.1 | -0.6 | 1.8 | 0.0 | 1.2 | 3831 | / | /
Clc1cccc(-c2nc(NCCN3CCOCC3)c3ccccc3n2)c1 | 4.5 | -5.2 | -1.1 | -0.9 | -7.2 | 4649 | / | /
O=S(=O)(Nc1nc2ccccc2nc1N1CCc2ccccc2C1)c1ccc(Cl)cc1 | 32.1* | 65.5* | -2.1 | 2.2 | 2.7 | 7188 | + | +
O=C1C2C3C=CC(C4CC34)C2C(=O)N1CCc1ccccc1 (stereo unspecified) | -2.2 | 0.5 | -1.3 | -0.6 | -1.8 | 7675 | / | /
COc1ccc(-c2ccc3nnc(SCC(=O)NCC4CCCO4)n3n2)cc1 (stereo unspecified) | 10.8 | 33.6* | -8.1 | -1.8 | -11.5 | 5710 | 171.7* | 119.9*
O=c1oc2cc(OCc3nn[nH]n3)ccc2c2c1CCCC2 | -3.9 | 89.0* | -5.2 | 6.9 | 11.7 | 18827* | -1.4 | -1.7
Cc1cc(=O)oc2cc(NC(=O)c3ccccc3OC(F)F)ccc12 | 17.1 | 53.5* | 0.2 | -2.3 | -17.4 | 3831 | 69.6* | 48.6*
CCCc1c(O)nc(SCC(=O)O)[nH]c1=O | 0.0 | 1.8 | -6.9 | 0.1 | 4.6 | 4157 | / | /
Cc1ccc(S(=O)(=O)N2C[C@H]3N(C(=O)OC(C)C)N(C(=O)OC(C)C)C[C@H](OC(=O)NCc4ccco4)[C@@]3(O)C2)cc1 | 9.3 | 3.3 | -4.4 | -0.4 | -0.9 | 3324 | / | /
Clc1ncc(Cn2cccn2)s1 | -1.6 | 4.4 | -3.0 | -0.1 | -3.8 | 4117 | / | /
O=C(Nc1ccc(C(=O)N2CCOCC2)cc1)c1ccc([N+](=O)[O-])cc1 | -8.0 | -1.4 | -2.9 | -1.6 | 0.1 | 5654 | / | /
OC1CCC(Nc2ccn3nc(-c4cccc(OCc5ccccc5)c4)cc3n2)CC1 (stereo unspecified) | 7.6 | 29.1* | -5.2 | -0.1 | 0.1 | 2912 | 54.1* | 38.7*
CCCCn1c(O)c(N=NC(=O)c2ccccc2NS(=O)(=O)c2cccs2)c2ccccc21 | -4.6 | 1.9 | -52.1 | -13.1 | -111.2 | 14354 | / | /
C[C@H](O)[C@@H]1C(=O)N2CCc3c([nH]c4ccccc34)[C@@H]2C[C@@H]1N(C)C(=O)NC1CCCCC1 | 10.9 | 87.0* | 3.6 | 0.3 | -0.7 | 3877 | 156.9* | 116.1*
COc1ccccc1NC(=O)C1=C(C)Nc2ncnn2C1c1ccccc1C (stereo unspecified) | 6.4 | 6.8 | / | / | / | / | / | /
CN(C(=O)c1ccncc1)c1nnc(-c2ccncc2)s1 | 1.2 | 42.6* | -1.0 | 1.0 | -4.0 | 4542 | 91.8* | 81.0*
NC(=O)[C@@H]1CCCN1C(=O)c1cc(COc2ccc(F)cc2F)on1 | -1.7 | -2.4 | -1.9 | -0.1 | 1.1 | 6177 | / | /
COc1ccccc1OCC(=O)Nc1ccc(NC(=O)COc2ccccc2OC)cc1 | 8.7 | 1.5 | -7.2 | 0.8 | -0.8 | 4387 | / | /
CCCn1c2ccccc2c2nnc(SCC(=O)OCC)nc21 | 24.9 | 51.6* | 0.0 | 0.2 | -8.3 | 2128 | 37.6* | 64.5*
Cc1ccc(NC2c3ncccc3C(=O)N2Cc2ccc(F)cc2)cc1 (stereo unspecified) | 5.4 | -4.1 | -5.8 | -1.5 | -6.1 | 10645 | / | /
SMILES | GDH-TPI counter-1 | Mtb FBA inh | Anthrax LF prot | BoNT-A LC inh2 | BoNT F protease | Bead autofluor | Mtb FBA inh conf | GDH-TPI counter-2
COc1ccc([C@H]2/C=C\CN(C(=O)CC(C)(C)C)[C@@H](C)C(=O)N2Cc2ccc(F)cc2)cc1 | 6.0 | 2.4 | -5.6 | -0.4 | -2.5 | 4018 | / | /
Cc1cc(NC(=O)CN2CC(C)OC(C)C2)n(-c2nc3ccccc3s2)n1 (stereo unspecified) | -2.6 | -1.8 | -0.7 | 0.0 | 5.9 | 3072 | / | /
O=C(O)c1cccc(N(CCO)CCO)c1 | 1.3 | 38.7* | 15.2 | -1.2 | -17.1 | 6370 | 98.6* | 75.3*
Cc1ccc(C2CC(c3cccs3)n3nc(N)nc3N2)cc1 (stereo unspecified) | 18.4 | 60.5* | 2.2 | 0.9 | -1.5 | 16364* | 7.8 | 4.2
Cc1ccc(C(O)c2ncc(-c3cccc4ccccc34)[nH]2)cc1F (stereo unspecified) | 0.9 | 27.1* | -3.5 | -0.5 | -6.2 | 3754 | 19.4 | 13.3*
CN(C)/C=N/c1nc2nccc(-c3ccccc3)n2n1 | 10.8 | 51.7* | 0.0 | -0.2 | -4.5 | 4424 | 132.0* | 105.6*
Oc1ccc(C=Nc2cccc3ncccc23)c(O)c1 | 15.5 | -6.4 | 1.0 | -0.7 | 7.9 | 4514 | / | /
CC(=O)N1CCc2c(sc(NC(=O)C3CCCN3S(=O)(=O)c3cccs3)c2C#N)C1 (stereo unspecified) | 7.9 | 32.9* | 3.3 | ? | ? | ? | 48.4* | 35.2*
O=C(O)CCN(CCC(=O)O)c1ccccc1 | 0.6 | 2.5 | -4.3 | 0.9 | -5.6 | 3938 | / | /
CC(C)(C)SCCNS(=O)(=O)c1ccccc1 | 13.1 | 2.3 | 3.6 | 0.1 | 2.2 | 7227 | / | /
NC(=O)CS(=O)(=O)c1ccc(Cl)cc1 | 1.9 | 0.2 | -0.1 | -0.3 | 5.4 | 4757 | / | /
CC(C)n1c(=O)c2ccccc2n1Cc1cn(C2CCCC2)nn1 | / | 101.0* | -0.9 | -0.4 | -1.2 | 5630 | 89.6* | 60.3*
OC1CNc2c(ccc3ccccc23)C1 (stereo unspecified) | 6.9 | 101.2* | -5.1 | -0.5 | -7.4 | 3795 | 175.1* | 153.6*
CCOC(=O)NN1C(=O)c2ccccc2NC1(C)C | 3.5 | 103.7* | -1.4 | 0.1 | 5.8 | 3142 | 135.8* | 112.3*
COc1cc2nc(N3CCNCC3)nc(N)c2cc1OC | 3.9 | 56.2* | -1.3 | -2.7 | -4.2 | 17344* | 8.1 | -2.6
O=C(NNS(=O)(=O)c1ccccc1[N+](=O)[O-])c1ccc(F)cc1 | 1.6 | -1.1 | -6.5 | -0.3 | -1.1 | 4350 | / | /
Cc1cc(SCCOc2ccccc2)nc(N)n1 | -0.9 | -3.1 | -4.6 | -0.7 | -24.0 | 4537 | / | /
O=C(NCc1ccco1)c1ccccc1-c1nc(-c2ccccc2)no1 | 7.7 | 3.3 | -1.5 | -1.5 | -3.7 | 8585 | / | /

Source: PubChem BioAssay
